The source made the active and inactive calls.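 How the source made its calls: active means GFP response above 150% of the DMSO level; inconclusive means fewer than 70 events counted for a yeast strain; inactive means the rest.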

This assay can be described thus: AGP1-GFP expression modulators, hit retest, confirmation, cell-based, flow cytometry, S. cerevisiae, cherry picks (AID 2273).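 Further: median GFP channel fluorescence over the whole cell population gate.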 The conditions noted are these: S. cerevisiae AGP1-GFP strain, 3 h, at 10 µM. In general terms: A flow cytometer gives signals particle by particle.
Turning to `O=C1c2ccccc2-c2onc3ccc(Oc4ccccc4)c1c23`, the GFP response, % of DMSO was 84.3% (inactive).

On to `CCOc1nnc(C)c2c(C)n(-c3cccc(OC)c3)nc12`, for which the GFP response, % of DMSO was 99.8% (inactive).

As for `O=C(C#Cc1ccccc1)c1cccc([N+](=O)[O-])c1`, the GFP response, % of DMSO is 112% (inactive).

For `COC(=O)c1ccc2nc(Nc3nc4c(F)cc(F)cc4s3)sc2c1`, the GFP response, % of DMSO is 102% (inactive).

As for `O=C(C#Cc1cccc([N+](=O)[O-])c1)c1ccccc1`, the GFP response, % of DMSO was 113% (inactive).

On to `COC(=O)n1c(=S)oc2cc(Cl)ccc21`, for which the GFP response, % of DMSO was 111% (inactive).

`O=C(/C=C/c1ccc(Cl)c([N+](=O)[O-])c1)c1cccnc1`: the GFP response, % of DMSO is 107% (inactive).

Turning to `COCCN1C(=O)/C(=C/c2ccc(N3CCCC3)cc2C)SC1=S`, the GFP response, % of DMSO is 101% (inactive).

In the case of `N=c1c(C(=O)NCc2ccco2)cc2c(=O)n3ccccc3nc2n1CCc1ccccc1`, the GFP response, % of DMSO is 97% (inactive).

For `COc1cccc2sc(Nc3nc(-c4ccccn4)cs3)nc12`, the GFP response, % of DMSO was 104% (inactive).

Turning to `Oc1ccc2ccccc2c1/C=N/Nc1nnc(-c2ncc[nH]2)c2ccccc12`, the GFP response, % of DMSO was 95.9% (inactive).

As for `CN(C)c1ccc(/C=C/C(=O)c2cccc(Br)c2)cc1`, the GFP response, % of DMSO is 94% (inactive).

As for `CN(c1ccccc1)c1ccc(/C=c2\s/c(=C(/C#N)C(=O)C(C)(C)C)n(Cc3ccco3)c2=O)cc1`, the GFP response, % of DMSO is 126% (inactive).

For `CS(=O)(=O)N1N=C(c2ccccc2)CC1c1ccc2c(c1)OCO2` (stereo not drawn), the GFP response, % of DMSO is 204% (active).

For `CCOC(=O)N1CCN(C(=O)CCc2ccc(S(=O)(=O)NCCc3ccccc3)cc2)CC1`, the GFP response, % of DMSO was 108% (inactive).

Regarding `CC(C)(C)c1ccc(C(=O)CC(Sc2ccc(Cl)cc2)C(=O)O)cc1` (stereo not drawn), the GFP response, % of DMSO is 98.4% (inactive).

Consider `Cc1cc(C)c(C(=O)Cn2cnc3cc([N+](=O)[O-])ccc3c2=O)cc1C`, for which the GFP response, % of DMSO was 102% (inactive).

For `CC(C)(C)C(=O)/C=c1\s/c(=C\c2ccc(-c3ccc([N+](=O)[O-])cc3)o2)c(=O)n1CC(=O)NC(N)=O`, the GFP response, % of DMSO is 101% (inactive).

Source of the values: PubChem BioAssay.
